MITF inh: inhibitors of human MITF | 650,000 tested, 0.91% active | O75030 | AlphaScreen MITF homodimerization, bead proximity signal | AID 1259374 | inhibition, % at 2.6 µM; in the data active means inhibition above about 50%
Target sequence (O75030 whole entry, looked up): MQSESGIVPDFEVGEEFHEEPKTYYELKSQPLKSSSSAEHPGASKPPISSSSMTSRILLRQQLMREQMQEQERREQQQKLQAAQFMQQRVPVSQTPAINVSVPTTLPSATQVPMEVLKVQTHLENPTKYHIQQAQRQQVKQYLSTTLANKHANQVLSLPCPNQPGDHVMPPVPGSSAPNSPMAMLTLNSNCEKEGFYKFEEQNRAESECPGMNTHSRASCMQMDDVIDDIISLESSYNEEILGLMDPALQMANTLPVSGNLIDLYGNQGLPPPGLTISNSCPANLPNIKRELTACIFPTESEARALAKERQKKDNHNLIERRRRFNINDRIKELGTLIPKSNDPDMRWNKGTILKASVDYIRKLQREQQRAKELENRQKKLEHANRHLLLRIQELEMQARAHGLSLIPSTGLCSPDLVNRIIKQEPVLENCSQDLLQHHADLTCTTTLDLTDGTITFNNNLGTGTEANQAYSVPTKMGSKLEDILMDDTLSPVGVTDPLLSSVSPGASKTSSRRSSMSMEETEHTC
TEAD-YAP inh: TEAD-YAP interaction inhibition | HEK-TIYL cells, TEAD-Gal4/YAP UAS-luciferase luminescence | inhibition, % at 9.12 µM | 640,000 tested, 1.4% active; in the data active means inhibition above about 32%
FBW7 act: human FBW7 E3 ligase activation, primary screen | normalized activity (activation), % at 26.1 µM | 650,000 tested, 0.13% active | AlphaScreen FBW7–phospho-cyclin E peptide binding, activator screen | AID 1259310 | Q969H0; in the data active means normalized activity above about 1.9%;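 further: purified mutant Fbw7 with reduced substrate affinity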
GPR151 ag: human GPR151 activation. AID 1508602. 650,000 tested, 1% active. Q8TDV0. activation, % at 11.2 µM. PathHunter beta-arrestin GPR151 cells, luminescence; in the data active means activation above about 4.9%
MITF confirm: human MITF inhibition, confirmation | AID 1259372 | 4,700 tested, 16% active | shares compounds with MITF inh | inhibition, % at 2.6 µM | AlphaScreen MITF homodimerization, biotin/His-MITF beads;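 active means inhibition above a cutoff derived from the DMSO control wells, cut at about 28% in these data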;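 further: inhibitors lower the bead chemiluminescence by keeping MITF from dimerizing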
AlphaScreen intf2: optically interferes with AlphaScreen signal; shares compounds with MITF inh; LysRS AlphaScreen counterscreen, signal interference, triplicate; inhibition, % at 2.6 µM; 4,700 tested, 7.6% active;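 active means inhibition above a cutoff derived from the DMSO control wells, cut at about 30% in these data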
Numbers stand for hits; i = inactive; nt = no result given. The list is not random: actives were taken first. Their share in the collection is about 3.5%.

SMILES	MITF inh	TEAD-YAP inh	FBW7 act	GPR151 ag	MITF confirm	AlphaScreen intf2
COc1cccc(CN2CCN(c3ccc(Cl)cc3)CC2)c1O	i	i	i	i	nt	nt
O=c1[nH]c(=O)n(C2OC(CO)C(O)C(O)C2O)cc1N(CCCl)CCCl (configuration not stated)	i	i	i	i	nt	nt
CC(=O)NC1C(OC2OC(CC(O)C3OC(n4ccc(=O)[nH]c4=O)C(O)C3O)C(O)C(O)C2NC(=O)/C=C\CCCCCCCCCC(C)C)OC(CO)C(O)C1O (configuration not stated)	i	64	i	i	nt	nt
O=C(c1ccc2c(c1)ncn2-c1ccc(OCc2ccccc2)cc1)N1CCC2(CC1)OCCO2	i	42	i	i	nt	nt
COc1ccccc1CN1CCN(Cc2ccc(F)cc2)CC1	81.0	i	i	i	i	i
Cc1cc2ncc3c([n+]2o1)/C(=C/c1ccc([N+](=O)[O-])cc1)CC3	i	i	i	i	nt	nt
COc1ccc(CN2CCN(Cc3ccccc3)CC2)c(O)c1	i	i	i	i	nt	nt
CCC(C)N1CCN(Cc2cc(OC)c(OC)c(OC)c2)CC1 (configuration not stated)	75	i	i	i	i	i
c1ccc(CN2CCN(C3CCCCC3)CC2)cc1	75	i	i	i	i	i
Cc1ncc(CN2CCCC(C(=O)c3sccc3C)C2)[nH]1 (configuration not stated)	i	i	i	i	nt	nt
CCCCC/C=C\C/C=C\C/C=C\C/C=C\CCCC(=O)Nc1ccc([N+](=O)[O-])cc1	i	nt	nt	i	nt	nt
CO[C@@H]1C[C@@H](C[C@H]2CC[C@H](C)[C@H]([C@@H](C)C(=O)O)O2)O[C@]2(O[C@](C)([C@H]3CC[C@@](C)([C@@H]4O[C@@H]([C@H]5O[C@@](O)(CO)[C@H](C)C[C@@H]5C)C[C@@H]4C)O3)C[C@H]2C)[C@@H]1C	i	77	i	i	nt	nt
CCN1CCN(c2ccc(NC(=S)NC(C)=O)cc2Cl)CC1	i	43	i	i	nt	nt
COC1=Nc2ccccc2C2C(C(=O)C34CC5CC(CC(C5)C3)C4)C12C#N (configuration not stated)	i	i	i	i	nt	nt
Cc1cccc(OCC(=O)N2CCN(Cc3ccc(Br)cc3)CC2)c1	70	i	i	i	i	i
COc1ccc(CCNCc2cccnc2)cc1OC	70	i	i	i	i	i
COc1cccc(CCNCc2cc(OC)cc(OC)c2)c1	55	i	i	i	i	i
CC(C)Sc1ccc(CC(=O)N2CCN(Cc3nc4ccccc4n3C)CC2)cc1	55	i	i	i	i	i
COc1ccc(CN2CCN(Cc3ccc(Br)cc3)CC2)cc1Br	i	i	i	i	nt	nt
CCOC(=O)c1ccc(NC(=O)CCc2nc(C3=CCN(C)CC3)no2)cc1	61.6	i	3.4	i	69.3	38.4
COc1ccccc1CN1CCN(Cc2cccc(Cl)c2)CC1	69.1	i	i	i	i	i
O=C(COc1ccc(Br)cc1)N1CCN(Cc2ccccc2)CC1	i	i	i	i	nt	nt
COc1cc2c(cc1OC)[C@@H]1C(=O)c3ccc4c(c3O[C@@H]1CO2)C[C@H](C(C)C)O4	i	68	i	i	nt	nt
CCOC(=O)C1=C(NC(=S)NC(=O)c2ccccc2)c2ccccc2CC12CCCC2	i	41	i	i	nt	nt
N#Cc1ccc(NC(=O)COC(=O)CCN2C(=O)C3CCCCC3C2=O)cc1Cl (configuration not stated)	i	i	i	i	nt	nt
SMILES	MITF inh	TEAD-YAP inh	FBW7 act	GPR151 ag	MITF confirm	AlphaScreen intf2
C[C@@H]1O[C@@H](O[C@@H]2C=C3CCC4C(CC[C@]5(C)[C@@H](c6ccc(=O)oc6)CC[C@]45O)[C@@]3(C)CC2)[C@H](O)[C@H](O)[C@H]1O (some centres not stated)	i	nt	i	10	nt	nt
COC(=O)C1CCC2C3CCC4=CC(=O)CCC4(C)C3CCC12C (configuration not stated)	i	i	i	i	nt	nt
O=c1oc2ccccc2c(O)c1C(c1cc([N+](=O)[O-])c(Cl)cc1Cl)c1c(O)c2ccccc2oc1=O	i	i	i	i	nt	nt
COc1cccc(CN2CCN(Cc3ccccc3Br)CC2)c1	72.8	i	i	i	i	i
CC1CN=C(Nc2ccc(Cl)c(Cl)c2)S1 (configuration not stated)	i	i	i	i	nt	nt
CCN1C(=O)/C(=C/c2c(OC)cc(OC)cc2OC)C(=O)NC1=S	i	i	i	i	nt	nt
O=Cc1cn(Cc2cc(=O)n3ccccc3n2)c2ccccc12	i	i	i	i	nt	nt
CCOc1ccc(C(=O)C(CN2CCCC2)c2ccccc2)cc1 (configuration not stated)	i	i	i	i	nt	nt
O=c1c2ccccc2nc(Cc2ccccc2)n1-c1ccc([N+](=O)[O-])cc1	i	i	i	i	nt	nt
OCCN1CCN(Cc2ccc(F)c(Br)c2)CC1	73	i	i	i	i	i
CCOC(=O)C1(c2ccccc2)CCN(CCC(=O)Nc2cc(C)on2)CC1	i	i	i	i	nt	nt
CCN1CCN(Cc2cccc(Cl)c2Cl)CC1	i	i	i	i	nt	nt
Cc1nnc2nc(N[N+](=O)[O-])nc(N)n12	i	i	i	i	nt	nt
CN1CCN(Cc2ccc(F)c(Br)c2)CC1	80	i	i	i	i	i
O=[N+]([O-])c1ccccc1CN1CCN(Cc2ccccc2F)CC1	67	i	i	i	i	i
O=C(c1ccc2c(c1)ncn2C1CCCCCC1)N1CCC2(CC1)OCCO2	i	i	i	i	nt	nt
Fc1ccc(CNCCc2c[nH]c3ccccc23)cc1F	54	i	i	i	i	i
COc1ccc(Br)cc1CN1CCN(C(=O)COc2cccc(C)c2)CC1	58	i	i	i	i	i
COc1ccc(CN2CCN(Cc3ccccc3Br)CC2)cc1Br	75	i	i	i	i	i
CC(C)(C)c1cc(-n2nc3ccccc3n2)c(O)c(C(C)(C)C)c1	i	i	i	i	nt	nt
COc1ccc(OCC#CCN2CCNCC2)cc1	59	i	i	i	i	i
COc1ccccc1/C=C1\CCCc2c(-c3ccccc3)cc(-c3ccccc3)[n+](C)c21	i	95	i	i	nt	nt
COc1ccc(CN2CCN(C)CC2)cc1Br	73	i	i	i	i	i
Nc1cc(C(=O)N2CCCCCC2)ccc1N1CC2CC(C1)c1cccc(=O)n1C2 (configuration not stated)	i	i	i	i	nt	nt
COc1ccccc1N1CCN(Cc2ccccc2[N+](=O)[O-])CC1	i	i	i	i	nt	nt
SMILES	MITF inh	TEAD-YAP inh	FBW7 act	GPR151 ag	MITF confirm	AlphaScreen intf2
O=C(COc1ccccc1)N1CCN(Cc2cccc(Cl)c2)CC1	i	i	i	i	nt	nt
CCN1CCN(Cc2cc(OC)c(O)c(OC)c2)CC1	i	i	i	i	nt	nt
Cc1c(/C=C\[N+](=O)[O-])c2ccccc2n1C	i	i	i	i	nt	nt
COc1ccccc1CN1CCN(Cc2ccc(Cl)cc2)CC1	73.0	i	i	i	i	i
O=C(COc1ccccc1)N1CCN(Cc2cccnc2)CC1	81	i	i	i	i	i
COc1ccccc1CN1CCN(Cc2ccc(SC)cc2)CC1	81.2	i	i	i	i	i
Cc1cccc(CN2CCN(C(=O)COc3ccc(Cl)cc3)CC2)c1	i	i	i	i	nt	nt
CCN(CC)c1ccc(CNCCc2c(C)[nH]c3ccccc23)cc1	75	i	i	i	nt	nt
CC(C)CN1CCN(Cc2cccc(F)c2F)CC1CCO (configuration not stated)	i	i	i	i	nt	nt

Compound activity (PubChem BioAssay)
